Screening results from PubChem BioAssay.
The sample as a whole holds a higher share of hits than the screen did.
PL synth Enamine – blocks phospholipid synthesis in CHO cells, Enamine compounds | 20,000 tested, 0.4% active | AID 1347385 | ZR-82 CHO cells, pyrene fatty acid UV survival, CellTiter Blue; peroxisome-deficient CHO-K1 mutant line; plus DGAT-1, DGAT-2 and ACAT inhibitors | calls only at 10 µM;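 active = cell survival signal 2 SD away from solvent-only control wells, confirmed on one or two retests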;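 also: 3 h compound exposure then viability read about one day after UV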
Active calls of the source: *; i = inactive; + = active, no number.

SMILES | PL synth Enamine
Brc1ccc(/C=N/NC2=Nc3cccc4cccc2c34)cc1 | i
c1ccc(N=Nc2c3[nH]c4ccccc4nc-3c3ccccc23)cc1 | +
Fc1cccc(F)c1/C=N/n1c(-c2cc3ccccc3o2)csc1=NCCc1ccccc1 | +
Cc1ccc(-c2csc(=NC(C)C)n2/N=C/c2ccc(Cl)cc2)cc1C | +
Cc1ccc(-n2nc(C)c(N=Nc3ccccc3C)c2N)cc1 | i
CC(C)NC(=S)NN=C1CCC(C(C)(C)C)CC1 (stereo not given) | i
c1ccc2c(N=Nc3c4[nH]c5ccccc5nc-4c4ccccc34)cccc2c1 | i
O=[N+]([O-])c1ccc2nc(CF)sc2c1 | i
CC1C/C(=N\NC(=S)NC2CCCCC2)CC(C)(C)C1 (stereo not given) | +
Fc1ccc(-c2csc(=NCc3ccccc3)n2/N=C/c2cccnc2)cc1 | i
CN(C)c1ccc(N=Nc2ccc([N+](=O)[O-])cc2C(F)(F)F)cc1 | +
CN(C)c1ccc(N=Nc2ccccc2Br)cc1 | +
Ic1ccc(SNCc2ccco2)cc1 | i
C=CCN=c1scc(-c2ccc(OC(F)F)cc2)n1/N=C(\C)c1ccc2c(c1)OCCO2 | i
CC(C)(C)C(=O)NCC(=O)NC1=NCCS1 | i
C(=N\n1c(-c2ccccc2)csc1=NCCc1ccccc1)/c1c[nH]c2ccccc12 | +
CN(C)c1ccc(N=Nc2nn[nH]n2)cc1 | i
O=[N+]([O-])c1cc(C(F)(F)F)cc([N+](=O)[O-])c1N/N=C1/CCCc2ccccc21 | i
CC(C)(C)N/N=C/c1cc(Br)c(O)c(Br)c1 | i
O=[N+]([O-])c1cccc(NN=C2c3ccccc3-c3ccccc32)c1 | i
Cc1ccc(-n2[nH]nnc2=S)c(C)c1 | i
CN1/C(=C\C=Nc2ccc(I)cc2)C(C)(C)c2ccccc21 | i
CN1/C(=C2\C=NN(c3ccccc3)P2(=O)Nc2ccc([N+](=O)[O-])cc2)C(C)(C)c2ccccc21 (stereo not given) | +
COC(=O)c1sc2nc(C3CC3)[nH]c(=O)c2c1CC(=O)O | i
Cc1nn(-c2ccccc2)c(N)c1N=Nc1ccc([N+](=O)[O-])c(C(F)(F)F)c1 | +
SMILES | PL synth Enamine
C=CCN=c1scc(-c2cc3ccccc3o2)n1/N=C/c1ccccc1Br | i
O=C1CCCC/C1=C\N1CCOCC1 | i
C=CCN=c1scc(-c2ccc(F)cc2)n1/N=C/c1ccc(C(F)(F)F)cc1 | i
CN=c1scc(-c2ccc(Br)cc2)n1/N=C/c1ccccc1F | i
O=S(=O)(c1ccc(Cl)cc1F)N(Cc1ccco1)Cc1ccco1 | i
O=C(N/N=C1\CCSc2ccc(F)cc21)C1COc2ccccc2O1 (stereo not given) | i
C=CCOC(=O)CC1Sc2ccccc2NC1=O (stereo not given) | i
O=C1NC2(Oc3ccccc3C3CC(c4ccccc4)=NN32)/C(=C/c2cccc(OCc3ccccc3)c2)S1 (stereo not given) | +
Brc1cc2c(c(CSc3nncs3)c1)OC(c1ccccc1)OC2 (stereo not given) | i
CCN(CC)c1ccc(N=Nc2c(Br)cc([N+](=O)[O-])cc2Br)cc1 | i
Cc1cc(Sc2nc(N)ncc2[N+](=O)[O-])ncn1 | i
CCOC(=O)c1c(C)[nH]c(N=Nc2ccc3c(c2)OCO3)c1C | +
CC(C)NC(=S)N/N=C1\CCCCC1C1CCCCC1 (stereo not given) | +
CO/N=C1/C(=O)Nc2ccc([N+](=O)[O-])cc21 | i
c1ccc(N=Nc2ccc(-n3nncc3C34CC5CC(CC(C5)C3)C4)cc2)cc1 | i
CC1CCCC/C1=N\NC(=S)NC1CCCCC1 (stereo not given) | i
Fc1ccc(NN=C2c3ccccc3-c3ccccc32)cc1 | +
C/C(=N\NS(=O)(=O)c1ccc(C)cc1)c1ccc2c(c1)OCCO2 | i
Cc1sc2ncnc(NCC(C)O)c2c1C (stereo not given) | i
CCOC(=O)c1c(C)[nH]c(C(=O)O)c1C | i
O=C(Cn1cnc2sccc2c1=O)N1N=C2/C(=C/c3ccco3)CCCC2C1c1ccco1 (stereo not given) | i
CN(C)c1ccc(N=Nc2ccc(S(=O)(=O)O)cc2)cc1 | i
Clc1ccc(NN=C2c3ccccc3-c3ccccc32)cc1 | i
Clc1ccccc1/C=N/NC1=Nc2cccc3cccc1c23 | i
CNS(=O)(=O)c1ccc(/C(C)=N/Nc2cc(C)c3cc(C)cc(C)c3n2)cc1 | +
SMILES | PL synth Enamine
O=C(CSc1nnc(C2CC2)n1C1CC1)c1ccc[nH]1 | i
S=c1[nH]c(-c2ccccc2)c(-c2ccccc2)n1CC1CCCO1 (stereo not given) | i
O=c1[nH]c2cc([N+](=O)[O-])ccc2nc1N1CCCC1 | i
FC(F)(F)c1cccc(/C=N/Nc2nncc3ccccc23)c1 | i
NC(=O)c1c(NC(=O)COC(=O)C2CC2)sc2c1CCCC2 | i
Cc1csc2nc(CSc3nnc(C4CC4)n3C3CC3)cc(=O)n12 | i
S=C(N/N=C1\CC2CC=CC12)NC1CCCCC1 (stereo not given) | i
Fc1c(F)c(F)c(Sc2nnc(-c3cccs3)n2CC2CCCO2)c(F)c1F (stereo not given) | i
Fc1ccccc1N1CCN(c2nc(C(F)(F)F)nc3ccccc23)CC1 | i
C=C[n+]1ccn(-c2nc3ccccc3nc2[N-]S(=O)(=O)c2ccc([N+](=O)[O-])cc2)c1 | i
CC1=Nc2cccc3cccc(c23)N1c1ccccc1 | i
C=CCNC(=S)N/N=C1\CCc2ccccc21 | i
O=C(C1CCN(CN2C(=O)NC3(CCCCC3)C2=O)CC1)N1CCCCCC1 | i
S=C(NC1CC2CCC1C2)N(CCc1ccccc1)Cc1ccccc1 (stereo not given) | i
CN(C)c1ccc(N=Nc2ccccc2Cl)cc1 | +
Cc1nc(N)sc1N=Nc1c(Cl)cc(Cl)cc1Cl | i
O=C1OC(C(=O)OCc2cc(=O)n3c4c(sc3n2)CCCC4)Cc2ccccc21 (stereo not given) | i
CCc1ccc(C2C3=C(COC3=O)Nc3c2c(=O)n(C)c(=O)n3C)cc1 (stereo not given) | i
CCC1(C)Oc2ccccc2C2CC(c3ccccc3)=NN21 (stereo not given) | i
Cc1[nH]c2ccccc2c1N=Nc1ccc(SC(F)F)cc1 | +
COCCN=c1scc(-c2ccc(OC(F)F)cc2)n1/N=C(\C)c1ccc2c(c1)OCO2 | i
CSc1c([P+](c2ccccc2)(c2ccccc2)c2ccccc2)nc(-c2ccccc2)n1C | i
C=C(C)CN=c1scc(-c2cc(OC)ccc2OC)n1/N=C/CCC | i
C[n+]1ccccc1N1CCN(CC(=O)NC2CC2)CC1 | i
O=C(NC(Nc1ncccn1)C(Cl)(Cl)Cl)c1ccco1 (stereo not given) | i
SMILES | PL synth Enamine
CN=c1scc(-c2ccc(Br)cc2)n1/N=C/c1ccc(Cl)cc1 | i
c1ccc(C2=NN3C(C2)c2ccccc2OC32CCCCC2)cc1 (stereo not given) | i
CN(C)c1ccc(N=Cc2sc3ccccc3c2Cl)cc1 | i
CN=c1scc(-c2ccccc2F)n1/N=C/c1ccccc1 | i
Fc1ccc2c(c1)/C(=N\Nc1nc3ccccc3s1)CCS2 | +
Brc1cccc(C2Oc3ccccc3C3CC(c4ccc5c(c4)OCCO5)=NN32)c1 (stereo not given) | i
